Measured values: PubChem BioAssay (EPA / NIEHS)
Several values for one entry are separate records, joined by “and”; a condition that tells them apart may be missing. Equal values may be shown once. Some structures have more than one record in an assay (separate samples or runs), and their calls can disagree. Activity calls are given as the source filed them. How the source made its calls: active means hit-call score of the fitted dose curve at least 0.9, where 1 is the maximum; inactive means score below 0.9.

Key:
[1] = read-out: Matrix Metallopeptidase 1 (MMP1), MMP1 (gene 4312); assay: BSK_BF4T_MMP1: BioMAP Diversity Plus: BF4T Assay for Matrix Metallopeptidase 1 (MMP1) Biomarker Activity (AID 2284270); conditions: primary human bronchial epithelial cells with fibroblasts
Method: (§1) BSK_BF4T is a cell-based, multiplexed-readout assay that uses bronchial epithelial cells and dermal fibroblasts, a human vascular primary cell, with measurements taken at 24 hours after chemical dosing in a microplate: 96-well plate.BSK_BF4T_MMP1 is an assay component measured in the BSK_BF4T assay. It measures MMP-1 antibody related to regulation of gene expression using ELISA technology.Data from the assay component BSK_BF4T_MMP1 was analyzed at the endpoint, BSK_BF4T_MMP1, in the positive analysis fitting direction relative to DMSO as the negative control and baseline of activity. Using a type of binding reporter, gain or loss-of-signal activity can be used to understand protein changes. To generalize the intended target to other relatable targets, this assay endpoint is annotated to the 'protease' intended target family, where the subfamily is 'matrix metalloproteinase'.
(§2) The levels of cell surface (or secreted, indicated by the prefix "s") biomarker endpoints were measured by ELISA. Overt cytotoxicity to cells in confluent adherent cultures (all systems other than the BT system) was assessed by measuring total protein levels using sulforhodamine B (SRB) staining in parallel cultures at the time of biomarker measurements, indicated as SRB endpoints. For proliferation assays for adherent cell types, individual cell types are cultured at sub-confluence and relative cell numbers quantified by SRB staining at time points optimized for each system (48 h: 3C and CASM3C systems; 72 h: BT and HDF3CGF systems; 96 h: SAg system). SRB was performed by staining cells with 0.1% SRB after fixation with 10% TCA and reading wells at 560 nm.Viability and proliferation of PBMC (T cells) was quantified by Alamar Blue reduction for the SAg and BT systems. For PBMC viability (referred to as PBMC Cytotoxicity within the assay endpoint names), cells were plated (75,000/well in a 96-well plate) and then chemical samples added for 1 h before addition of activators, SEB and TSST-1 (20 ng/mL final concentration each). Cells were incubated for 90 h. Then, Alamar Blue (20 uL/well) (Invitrogen, Cat DAL1100) was added for 6 h, and the plates were read with a fluorescence microplate reader at 546/580 nm (excitation/emission). For PBMC proliferation, cells were plated and activated as above but incubated for only 16 h prior to addition of Alamar Blue. Plates were read after 6 h.

[2] = read-out: Matrix Metallopeptidase 3 (MMP3), MMP3 (gene 4314); assay: BSK_BF4T_MMP3: BioMAP Diversity Plus: BF4T Assay for Matrix Metallopeptidase 3 (MMP3) Biomarker Activity (AID 2284271); conditions: primary human bronchial epithelial cells with fibroblasts
Method: as §1, with “plate.BSK_BF4T_MMP3” for “plate.BSK_BF4T_MMP1”, “MMP-3” for “MMP-1”, “BSK_BF4T_MMP3” for “BSK_BF4T_MMP1”, “BSK_BF4T_MMP3,” for “BSK_BF4T_MMP1,”
as §2

[3] = read-out: Tissue plasminogen activator (tPA), PLAT (gene 5327); assay: BSK_BF4T_tPA: BioMAP Diversity Plus: BF4T Assay for Tissue plasminogen activator (tPA) Biomarker Activity (AID 2284272); conditions: primary human bronchial epithelial cells with fibroblasts
Outline: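 tPA level quantified by ELISA at 24 h post-treatment in bronchial epithelial/dermal fibroblast co-cultures, gain of signal scored against DMSO baseline. Parallel cultures stained with 0.1% SRB (560 nm) to flag overt cytotoxicity.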

[4] = read-out: Plasminogen Activator Inhibitor-1 (PAI1), SERPINE1 (gene 5054); assay: BSK_BF4T_PAI1: BioMAP Diversity Plus: BF4T Assay for Plasminogen Activator Inhibitor-1 (PAI1) Biomarker Activity (AID 2284273); conditions: primary human bronchial epithelial cells with fibroblasts
Outline: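 Co-culture of human bronchial epithelial cells and dermal fibroblasts exposed to compound for 24 h. PAI-1 measured by ELISA; activity fitted in positive direction versus DMSO. Parallel SRB staining assessed overt cytotoxicity.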

[5] = BSK_BF4T_SRB: Viability Assessment in the BioMAP Diversity Plus: BF4T Assay (AID 2284274); conditions: primary human bronchial epithelial cells with fibroblasts
Outline: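 Co-culture of human bronchial epithelial cells and dermal fibroblasts (BioMAP BF4T) exposed 24 h. Total protein by sulforhodamine B staining (0.1% SRB after 10% TCA fixation, 560 nm) in parallel cultures; fitted vs DMSO.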

[6] = read-out: urokinase Plasminogen Activator (uPA), PLAU (gene 5328); assay: BSK_BF4T_uPA: BioMAP Diversity Plus: BF4T Assay for urokinase Plasminogen Activator (uPA) Biomarker Activity (AID 2284275); conditions: primary human bronchial epithelial cells with fibroblasts
Outline: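 Co-culture of human bronchial epithelial cells and dermal fibroblasts; uPA quantified by ELISA 24 hours after dosing, fitted relative to DMSO. Parallel SRB total-protein staining assessed overt cytotoxicity.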

[7] = read-out: Matrix Metallopeptidase 9 (MMP9), MMP9 (gene 4318); assay: BSK_BF4T_MMP9: BioMAP Diversity Plus: BF4T Assay for Matrix Metallopeptidase 9 (MMP9) Biomarker Activity (AID 2284276); conditions: primary human bronchial epithelial cells with fibroblasts
Outline: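 Co-culture of human bronchial epithelial cells and dermal fibroblasts dosed for 24 h; MMP-9 quantified by ELISA and fitted upward versus DMSO. Cytotoxicity monitored in parallel cultures by SRB total-protein staining at the biomarker time point.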

[8] = read-out: Interleukin-8 (IL8), CXCL8 (gene 3576); assay: BSK_IMphg_IL8: BioMAP Diversity Plus: IMphg Assay for Interleukin-8 (IL8) Biomarker Activity (AID 2284277); conditions: primary human endothelial cells with macrophages
Outline: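 Co-culture of human venular endothelial cells and macrophages exposed to chemicals for 24 h; IL-8 quantified by ELISA and compared against the DMSO baseline, with SRB total-protein staining in parallel cultures for cytotoxicity.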

[9] = read-out: Intercellular Adhesion Molecule 1 (ICAM1), ICAM1 (gene 3383); assay: BSK_BE3C_ICAM1: BioMAP Diversity Plus: BE3C Assay for Intercellular Adhesion Molecule 1 (ICAM1) Biomarker Activity (AID 2284278); conditions: primary human bronchial epithelial cells
Outline: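 Primary human bronchial epithelial cells in BE3C system, 24 h after chemical dosing; cell-surface ICAM-1 measured by ELISA relative to DMSO. Parallel SRB staining (0.1% SRB after 10% TCA fixation, read at 560 nm) assessed cytotoxicity.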

[10] = read-out: Interferon-inducible T-cell alpha chemoattractant (ITAC), CXCL11 (gene 6373); assay: BSK_BE3C_ITAC: BioMAP Diversity Plus: BE3C Assay for Interferon-inducible T-cell alpha chemoattractant (ITAC) Biomarker Activity (AID 2284279); conditions: primary human bronchial epithelial cells
Outline: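 ELISA for I-TAC in primary human bronchial epithelial cultures 24 h post-treatment, fitted relative to DMSO baseline in positive direction. Cytotoxicity checked in parallel cultures by sulforhodamine B protein staining.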

| Compound | outcome [1] | outcome [2] | AC50 [3] | AC50 [4] | AC50 [5] | AC50 [6] | AC50 [7] | AC50 [8] | AC50 [9] | AC50 [10] | outcome [3] | outcome [4] | outcome [5] | outcome [6] | outcome [7] | outcome [8] | outcome [9] | outcome [10] | AC50 [1] | AC50 [2] |
| --- | --- | --- | --- | --- | --- | --- | --- | --- | --- | --- | --- | --- | --- | --- | --- | --- | --- | --- | --- | --- |
| OCCC(F)(F)C(F)(F)C(F)(F)C(F)(F)C(F)(F)C(F)(F)C(F)(F)C(F)(F)F | inactive | inactive | 8.17 µM (active) and 7.72 µM (active) | 23.8 µM (active) and 18.6 µM (active) | 27.2 µM (active) and 34.7 µM (active) | 30 µM (active) and 17.7 µM (active) | 28 µM (active) and 16.3 µM (active) | 30 µM (active) and 44.7 µM (active) | 22.2 µM (active) and 46.7 µM (active) | 23.5 µM (active) and 18.4 µM (active) | – | – | – | – | – | – | – | – | – | – |
| C=C(C)C(=O)OCCC(F)(F)C(F)(F)C(F)(F)C(F)(F)C(F)(F)C(F)(F)F | inactive | inactive | – | – | – | – | – | – | – | – | inactive | inactive | inactive | inactive | inactive | inactive | inactive | inactive | – | – |
| FC(F)(I)C(F)(F)C(F)(F)C(F)(F)C(F)(F)C(F)(F)I | – | inactive | 7.56 µM (active) [middle of 5 runs] | 19.3 µM (active) [middle of 5 runs] | 21.9 µM (active) [middle of 5 runs] | 14.4 µM (active) [middle of 5 runs] | 18.9 µM (active) [middle of 5 runs] | 47.1 µM (active) [middle of 4 runs] | 32.3 µM (active) [middle of 5 runs] | 20.4 µM (active) [middle of 5 runs] | – | – | – | – | – | inactive | – | – | 23.4 µM (active) [middle of 5 runs] | 19.3 µM (active) [middle of 4 runs] |
| C[C@@H]1C[C@H]2[C@@H]3CCC4=CC(=O)C=C[C@]4(C)[C@@]3(F)[C@@H](O)C[C@]2(C)[C@@]1(O)C(=O)COP(=O)(O)O | inactive | inactive | – | – | – | – | – | 309 nM (active) and 884 nM (active) | – | – | inactive | inactive | inactive | inactive | inactive | – | inactive | inactive | – | – |
| OCCC(F)(F)C(F)(F)C(F)(F)C(F)(F)C(F)(F)C(F)(F)F | inactive | inactive | – | – | – | – | – | – | – | – | inactive | inactive | inactive | inactive | inactive | inactive | inactive | inactive | – | – |
| NCC(F)(F)C(F)(F)C(F)(F)C(F)(F)C(F)(F)C(F)(F)C(F)(F)F | inactive | inactive | – | – | – | – | – | – | – | – | inactive | inactive | inactive | inactive | inactive | inactive | inactive | inactive | – | – |
